CHX counter – affects cycloheximide protein synthesis inhibition readout, counter-screen. actives 12% (n = 300,000). max response, %. cell reporter, cycloheximide protein synthesis inhibition counterscreen; in the data active = max response mostly above about 13%, no sharp cut-off; inactive = mostly below about 14%; also: read at 38.3 µM for the half of the compounds with a filed dose
LASV entry inh – inhibitors of Lassa virus binding or cell entry | Potency, µM (series often up to 37.9 µM), actives largely listed as inhibitors | AID 540256 | actives 1.2% (n = 300,000) | Lassa virus pseudotype entry inhibition, cell reporter; calls by dose curve; tested in HEK293 cells; also: nearly all actives have a fitted effect of over 50% in size
VACV mCherry inh – inhibitors of vaccinia virus infection (mCherry reporter signal). Vaccinia virus mCherry reporter infection, fluorescence. Potency, µM (titrated, usually from 36.5 µM), hits mostly inhibitors. actives 0.63% (n = 310,000). AID 720579; calls by dose curve; tested in A549 cells; also: nearly all actives have a fitted effect of over 35% in size
Shiga toxin inh – Shiga toxin inhibition. Vero cells, Shiga toxin protein synthesis inhibition reporter. inhibition, % at 38.7 µM. actives 9.2% (n = 290,000). AID 2315; in the data active = inhibition mostly above about 28%, no sharp cut-off; inactive = mostly below about 43%
MARV entry inh – blocks Marburg virus binding to or entry into cells | Marburg virus pseudotyped entry inhibition, cell reporter | Potency, µM (titrated, usually from 37.8 µM), actives largely listed as inhibitors | actives 1.8% (n = 300,000) | AID 540276; calls by dose curve; tested in HEK293 cells
VACV Venus inh – vaccinia inhibition (Venus reporter); AID 720580; Vaccinia virus Venus reporter expression, fluorescence; actives 0.46% (n = 330,000); Potency, µM (top dose mostly 36.5 µM), actives largely listed as inhibitors; calls by dose curve; tested in A549 cells; also: nearly all actives have a fitted effect of over 30% in size
Large screens that a line does not name were inactive. The full list was thinned out, with hits kept by preference.

Cc1ccc2nc(N(CCN(C)C)C(=O)c3ccc4c(c3)OCCO4)sc2c1	CHX counter 34.7
Cc1cc(C)cc(NC(=O)COC(=O)CCCC2=NS(=O)(=O)c3ccccc3N2)c1	none (no result: LASV entry inh, VACV mCherry inh, MARV entry inh, VACV Venus inh)
CCCc1cc(C(=O)Nc2ccc(F)cc2F)no1	CHX counter 58, Shiga toxin inh 74 (no result: LASV entry inh, MARV entry inh)
Cc1sc(NC(=S)NC(=O)c2ccco2)c(C(N)=O)c1C	CHX counter 26, Shiga toxin inh 93, MARV entry inh inconclusive
Cc1nc2ccccc2c(=O)n1NC(=O)c1ccc(Cl)cc1	none (no result: LASV entry inh, VACV mCherry inh, MARV entry inh, VACV Venus inh)
Cc1ccc(-c2nc(N)sc2C)cc1	CHX counter 15, Shiga toxin inh 33 (no result: LASV entry inh, VACV mCherry inh, MARV entry inh, VACV Venus inh)
CC(=O)Nc1cccc(-n2nnc(SCC(=O)c3ccccc3)n2)c1	CHX counter 49, Shiga toxin inh 61 (no result: LASV entry inh, VACV mCherry inh, MARV entry inh, VACV Venus inh)
CCCc1[nH]n(-c2ccc([N+](=O)[O-])cc2)c(=O)c1C(C)=NCc1ccncc1	MARV entry inh inconclusive
O=C(Nc1ccccc1Cl)N1CCC2(CC1)Oc1ccccc1C(=O)N2Cc1ccc(F)cc1	none (no result: CHX counter, Shiga toxin inh)
Cc1c(CN2CCOc3ccc(C(C)(O)COc4ccccc4)cc3C2)cnn1C (centres undefined)	none (no result: CHX counter, LASV entry inh, Shiga toxin inh, MARV entry inh)
COc1cccc(NS(=O)(=O)c2ccc3c(c2)NC(=O)C(C)S3)c1 (centres undefined)	none (no result: LASV entry inh, VACV mCherry inh, MARV entry inh, VACV Venus inh)
COCCNC(=O)c1ccc2c3n(nc2c1)-c1ccccc1CO3	CHX counter 30, Shiga toxin inh 41 (no result: LASV entry inh, MARV entry inh)
Cc1cc(C)n2nc(C(=O)N/N=C/c3cccc(Cl)c3)nc2n1	CHX counter 9.4
COc1cc2c(c(OC)c1OC)-c1ccc(N(C)CC(OC)OC)c(=O)cc1[C@@H](NC(C)=O)CC2	LASV entry inh inconclusive, MARV entry inh 1µM
CCC(C)(C)NC(=O)C(c1cccnc1)N(C(=O)c1csnn1)c1ccccc1 (centres undefined)	none (no result: LASV entry inh, VACV mCherry inh, MARV entry inh, VACV Venus inh)
FC(F)Sc1ccc(NC(=S)NC2CCCC2)cc1	CHX counter 38, Shiga toxin inh 64
Clc1ccc(-c2cnn3c(-c4ccncc4)ccnc23)cc1	CHX counter 34.9, Shiga toxin inh 88.6 (no result: LASV entry inh, MARV entry inh)
COc1ccc(Cl)cc1NC(=O)Cn1cc2c(n1)CCC(C)C2 (centres undefined)	none (no result: CHX counter, Shiga toxin inh)
COC(=O)Nc1nnc(-c2ccco2)s1	CHX counter 12
Nc1c(C(=O)O)cnc2c(-c3ccc(Cl)cc3)cnn12	CHX counter 26.9, LASV entry inh inconclusive, VACV mCherry inh inconclusive, MARV entry inh inconclusive
COc1ccc(OC)c(S(=O)(=O)CC(O)COc2ccccc2Cl)c1 (centres undefined)	none (no result: LASV entry inh, VACV mCherry inh, MARV entry inh, VACV Venus inh)
O=C(Nc1ccccc1Cl)c1ccc(-n2cccn2)c([N+](=O)[O-])c1	VACV mCherry inh inconclusive, Shiga toxin inh 41.5
CCOC(=O)c1cc(-c2ccccc2)n(CC(=O)NCc2ccccc2OC)c1C	LASV entry inh 7.1µM (no result: CHX counter, Shiga toxin inh, MARV entry inh)
CN(CC(=O)Nc1ccc(S(=O)(=O)N2CCCC2)cc1)Cc1c(F)cccc1Cl	LASV entry inh inconclusive, MARV entry inh 5µM
C=CCNCC(=O)N1N=C(c2ccc3ccccc3c2)CC1c1ccc(OC)cc1 (centres undefined)	VACV mCherry inh inconclusive, MARV entry inh 8.91µM, VACV Venus inh inconclusive
OC(CNCc1ccc(Cl)cc1)(c1ccccc1)c1ccc(F)cc1 (centres undefined)	VACV mCherry inh inconclusive, MARV entry inh inconclusive
CCC1=NN(C(=O)c2cccc(Br)c2)C(O)(c2ccc(Br)cc2)C1 (centres undefined)	CHX counter 41, Shiga toxin inh 70, MARV entry inh inconclusive (no result: VACV mCherry inh, VACV Venus inh)
CCc1c(C)c2ccc(OCC(=O)NCC3CCC(C(=O)O)CC3)cc2oc1=O (centres undefined)	none (no result: LASV entry inh, MARV entry inh)
C=C(C(C)=O)C(O)C=Cc1ccco1 (centres undefined)	none (no result: CHX counter, LASV entry inh, VACV mCherry inh, Shiga toxin inh, VACV Venus inh)
COc1ccc(NC(=O)C2CCCN(C(=O)c3cnn(-c4ccc(F)cc4)c3-n3cccc3)C2)cc1 (centres undefined)	none (no result: CHX counter, Shiga toxin inh, MARV entry inh)
Cc1ccc(NC(=O)C(=O)NCC(c2cccnc2)N2CCc3ccccc32)cc1Cl (centres undefined)	none (no result: CHX counter, Shiga toxin inh, MARV entry inh)
O=C(Nc1ccc(-c2nc3cc(NC(=O)c4ccccc4F)ccc3o2)cc1)c1ccccc1F	none (no result: CHX counter, Shiga toxin inh, MARV entry inh)
O=C1/C(=C/c2ccc([N+](=O)[O-])cc2)CCC1C1CCCC1 (centres undefined)	CHX counter 18, LASV entry inh inconclusive, MARV entry inh inconclusive
CCC1=NN(C(=O)c2ccc(C)cc2)C(O)(c2ccc(Br)cc2)C1 (centres undefined)	CHX counter 39, Shiga toxin inh 44
O=C(O)c1cc(NC(=O)c2ccccc2F)cc(NC(=O)c2ccccc2F)c1	none
Cc1ccc(Cl)cc1N1CCN(C(=O)c2cc3c(=O)oc4ccccc4c3s2)CC1	LASV entry inh inconclusive (no result: CHX counter, Shiga toxin inh)
Cc1ccc(-c2csc3ncnc(OCC(=O)NC(=O)NCc4ccco4)c23)cc1	LASV entry inh inconclusive, MARV entry inh 21µM
O=C(Nc1ccc(S(=O)(=O)N2CCc3ccccc32)cc1)c1ccc2c(c1)OCO2	CHX counter 31, VACV mCherry inh inconclusive, Shiga toxin inh 36, VACV Venus inh inconclusive
CC(=O)Nc1cccc(-n2nnc(SCC(N)=O)n2)c1	none (no result: LASV entry inh, VACV mCherry inh, MARV entry inh, VACV Venus inh)
CCn1c(/C=C/c2ccccc2C)nc2ccccc2c1=O	CHX counter 19.0, Shiga toxin inh 51.3 (no result: LASV entry inh, VACV mCherry inh, MARV entry inh, VACV Venus inh)
C#CCNC(=O)[C@H]1C=C(OC)C(=O)C[C@H]2c3ccccc3C[C@]12C	none (no result: CHX counter, LASV entry inh, VACV mCherry inh, Shiga toxin inh, VACV Venus inh)
CC(=O)O[C@H]1C[C@H](O[C@H]2[C@@H](O)C[C@H](O[C@H]3[C@@H](O)C[C@H](O[C@H]4CC[C@@]5(C)[C@H](CC[C@@H]6[C@@H]5C[C@@H](O)[C@]5(C)[C@@H](C7=CC(=O)OC7)CC[C@]65O)C4)O[C@@H]3C)O[C@@H]2C)O[C@H](C)[C@H]1O[C@@H]1O[C@H](CO)[C@@H](O)[C@H](O)[C@H]1O	VACV mCherry inh inconclusive, VACV Venus inh 2.5µM (no result: CHX counter, LASV entry inh, Shiga toxin inh, MARV entry inh)
C[C@@H]1COC(=O)[C@H](Cc2ccc(F)cc2)C/C=C\C[C@@H](CC(=O)NCCO)C(=O)N1	none (no result: CHX counter, LASV entry inh, Shiga toxin inh, MARV entry inh)
CCOC(=O)c1ccc(NC(=O)CC[C@@H](CC)C(=O)O)cc1	none (no result: CHX counter, LASV entry inh, VACV mCherry inh, Shiga toxin inh, VACV Venus inh)
CC[C@@]1(O)C(=O)OCc2c1cc1n(c2=O)Cc2cc3c(O)cccc3nc2-1	none (no result: LASV entry inh, VACV mCherry inh, MARV entry inh, VACV Venus inh)
Cc1c(Cl)cccc1Nc1nc(N)nc(CN2CCCCCC2)n1	none
CCN(CC)c1ccc(NC(=O)c2ccccc2F)cc1	CHX counter 38, LASV entry inh inconclusive, VACV mCherry inh inconclusive, Shiga toxin inh 71, MARV entry inh inconclusive, VACV Venus inh inconclusive
CCOc1ccc(-c2nc(CSc3nnc(C)s3)cs2)cc1OC	CHX counter 37, Shiga toxin inh 89 (no result: VACV mCherry inh)
COC(=O)N1CCN(C(=O)Cc2ccc(Cl)c(Cl)c2)C(CN2CCCC2)C1 (centres undefined)	LASV entry inh inconclusive, MARV entry inh 11.2µM
COc1ccc(NC(=O)C(CCCCNC(=O)OC(C)(C)C)NC(=O)OCc2ccccc2)cc1 (centres undefined)	LASV entry inh 2.06µM
COc1ccc(S(=O)(=O)NCC(c2cccnc2)N2CCN(c3ccccc3)CC2)cc1C (centres undefined)	VACV Venus inh 10µM
CNC(=S)NN=C(C)c1ccc(OC)cc1O	VACV mCherry inh 5.01µM, MARV entry inh inconclusive, VACV Venus inh inconclusive (no result: CHX counter, Shiga toxin inh)
Cc1cccc(-n2ncc3c(Nc4ccc(C)c(Cl)c4)ncnc32)c1	none (no result: CHX counter, Shiga toxin inh, MARV entry inh)
CC(=O)Nc1ccc(N2CCOCC2)c(S(=O)(=O)Nc2ccccc2Cl)c1	none (no result: CHX counter, LASV entry inh, Shiga toxin inh, MARV entry inh)
